Assay outcomes: PubChem BioAssay, National Center for Advancing Translational Sciences (NCATS)
DT40 TDP1 no CPT: qHTS for Inhibitors of human tyrosyl-DNA phosphodiesterase 1 (TDP1): qHTS in cells in absence of CPT; 420,000 tested, 15% active; DT40 Tdp1-/- hTDP1 cells, no CPT, ATP luminescence, 48 h; Potency, µM (titrated, usually from 46.2 µM), without a hit: at the top dose activity change, negative = growth inhibition, hits mostly inhibitors; AID 686978, 2013; also: potency is read from the fitted curve at half-maximal effect; % is scaled to controls: 0 for no effect and ±100 for the full control effect; nearly all actives have a fitted effect of over 55% in size
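Seeded 400 DT40-hTDP1 cells/well (vehicle DMSO, no 20 nM CPT); pinned compounds; ≥48 hr at 37 °C; CellTiter-Glo luminescence as viability measure.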
IL1B secr inh: qHTS for Inhibitors of Inflammasome Signaling: IL-1-beta AlphaLISA Primary Screen; THP-1 LPS/ATP IL-1B secretion, AlphaLISA, 16 h; stronger effect = lower value; activity change, % at 57.5 µM; 360,000 tested, 4.7% active; in the data active = activity change below about -50%; inconclusive = mostly about -30% to -49%; also: % is scaled to controls: 0 for no effect and ±100 for the full control effect
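THP-1 cells pretreated 1 hr with compounds (up to 57.5 uM final), then stimulated with LPS (250 ng/mL final) plus ATP (1.25 mM final); secreted IL-1B measured by AlphaLISA after 16 hr, decreased signal indicating inhibition.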
MCF10A rerep: A quantitative high throughput screen for small molecules that induce DNA re-replication in MCF 10a normal breast cells; MCF 10A DNA re-replication, Hoechst nuclear intensity, 48 h; Potency, µM (highest dose often 46.1 µM), for the others: at the highest dose activity, positive = re-replication, most hits filed as activators; 350,000 tested, 2.9% active; AID 624296, 2012; also: potency is read from the fitted curve at half-maximal effect; % of control where 0% means no effect; nearly all actives have a fitted effect of over 50% in size
BCR signal inh: qHTS Assay to Find Inhibitors of Chronic Active B-Cell Receptor Signaling | 340,000 tested, 0.05% active | ABC-DLBCL IkBa-CBG/CBR reporter, luminescence ratio, 4 h | Potency, µM (titrated, usually from 46.1 µM), for the others: top-dose activity change, negative = inhibition, actives largely listed as inhibitors; active = well fitted inhibition curve with a large enough effect in the signal ratio, with a control signal flat, not every such curve was filed as active; inconclusive = small, poorly fitted or top-dose-only effect, or effect the other way, or a change in a side signal; the % refers to the signal ratio;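 also: potency is read from the fitted curve at half-maximal effect; plate controls were basal doxycycline-induced cells for no effect and cells given 10 µM MG132 for full effect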
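TMD8 ABC-DLBCL cells carrying doxycycline-inducible green luciferase fused to IkappaBalpha plus unfused red luciferase were exposed to compounds (up to 46 uM) for 4 hrs at 37C. Activity came from the overlap-corrected green/red luminescence ratio.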
SW480 rerep: A quantitative high throughput screen for small molecules that induce DNA re-replication in SW480 colon adenocarcinoma cells | SW480 DNA re-replication, Hoechst DNA content imaging, 48 h | Potency, µM (top dose mostly 46.1 µM), for the others: at the highest dose re-replication activation, actives largely listed as activators | 340,000 tested, 1.8% active; also: potency is read from the fitted curve at half-maximal effect; % of control where 0% means no effect; nearly all actives have a fitted effect of over 55% in size
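First, 250 cells per well were seeded. Next, compound or vehicle (23 nL) was pinned in, plates sat 48 hr at 37 C. Finally Hoechst was added for 40 min before fluorescence scanning.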
DT40 TDP1 CPT: qHTS for Inhibitors of human tyrosyl-DNA phosphodiesterase 1 (TDP1): qHTS in cells in presence of CPT. chicken DT40 Tdp1-/-;hTDP1 cells + 20 nM CPT, ATP luminescence, 48 h. Potency, µM (highest dose often 46.2 µM), for inactives: at the top dose activity change, negative = growth inhibition, actives largely listed as inhibitors. 420,000 tested, 12% active. AID 686979, 2013; also: potency is read from the fitted curve at half-maximal effect; % is scaled to controls: 0 for no effect and ±100 for the full control effect; nearly all actives have a fitted effect of over 55% in size
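Chicken DT40 Tdp1-/- cells stably complemented with human TDP1 were seeded at 400 cells/well in medium containing 20 nM camptothecin, exposed to pin-transferred compounds, and grown at 37 °C for at least 48 hr. Viability was read as ATP luminescence.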
An asterisk follows results filed as active; u = inconclusive; x = no result given; ! = not confirmed by another sample; [ ] = another dose, or the depositor's remark. This is a sample that favours compounds with a hit; in the whole collection about 19% have one here. Unless noted, calls follow the shape of the dose curve; as a rule, active = well fitted curve in the direction sought with a large enough effect; inconclusive = small, poorly fitted or top-dose-only effect, or another doubt; inactive = no such curve, though single readings can be large; an effect the other way counts as inactive or inconclusive.

SMILES	DT40 TDP1 no CPT	IL1B secr inh	MCF10A rerep	BCR signal inh	SW480 rerep	DT40 TDP1 CPT
Cc1ccc(NC(=S)NCc2cccn2C)cc1	-10.5%	-13.9	26.2%	6.9%	20.6µM*	-19.6%
NNC(=O)c1csc(-c2ncc(C(F)(F)F)cc2Cl)n1	-2.7%	72.8	-6.9%	-1.2%	-9.9%	6.3%
Clc1ccc(-c2csc(N/N=C/c3ccco3)n2)cc1	7.31µM*	-21.7	-1.1%	u	-21.7%	u
COc1ccc(C)cc1N(C(=O)COc1cccc(F)c1)c1nc2ccccc2s1	u	-9.2	7.6%	u	15.8%	u
CCOC(=O)N1CCN(C(=O)c2c(Cl)cnn2C)CC1	4.9%	58.8	7.8%	0.9%	-0.4%	10.1%
COc1cc(N)c(NC(=O)/C=C/c2nc3cc(OC)c(OC)cc3[nH]2)cc1OC	-4.9%	x	x	x	x	-25.8%
Cc1cccc(Cn2cc(/C=C/[N+](=O)[O-])c3ccccc32)c1	u	-67.5*	20.6µM*	u	u	23.1µM*
CCN(CC)S(=O)(=O)c1ccc(NC(=O)c2c(C)oc3ncnc(N4CCCCC4)c23)cc1	14.6µM*	x	x	x	x	20.6µM*
COc1cc(Cl)c(CN2CCC(CO)(CCOc3ccccc3)CC2)cc1OC	u	u	u	-2.7%	-25.3%	u
C=CCC(C(=O)Oc1c(C(C)(C)C)cc(C)cc1C(C)(C)C)c1ccccc1 (configuration not stated)	u	23.3	u	4.8%	-10.0%	-27.5%
CCN(C[C@H]1N[C@@](CC)(C(=O)OC)[C@H]2C(=O)N(C)C(=O)[C@@H]12)S(=O)(=O)c1ccc(C)cc1	-15.2%	-19.4	-2.6%	3.1%	4.2%	-9.4%
O=c1[nH]c(/C=C/c2ccc(Br)cc2)nc2ccccc12	-11.5%	-7.5	u	u	-5.9%	-10.5%
O=C(CCC1N=C2c3ccccc3N=C(SCc3ccccc3Cl)N2C1=O)NCc1cccs1 (configuration not stated)	20.6µM*	x	x	-16.6%	x	u
O=C(N/N=C/c1cccc2ccccc12)c1cccnc1	5.6%	-0.1	0.7%	-13.5%	-11.2%	-0.7%
O=C(O)/C=C\C(=O)Nc1ccc(N2CCN(c3ccc(Cl)c(Cl)c3)CC2)cc1	u	-71.1*	4.0%	-0.1%	9.7%	u
Cn1c(C(=O)NCCc2ccccc2)cc2sc(Cl)cc21	-18.3%	x	x	x	x	-17.7%
CCOc1ccccc1CN1CCNC(=O)C1CC(=O)NC1CCCCCCC1 (configuration not stated)	u	-22.0	8.0%	x	-1.7%	29.1µM*
O=C(Cn1nnnc1-c1ccccc1F)Nc1ccc(F)c(F)c1	-21.0%	x	x	x	x	-27.3%
CC1(C(=O)Nc2ccc(Cl)c(Cl)c2)CCN1C(=O)CC(c1ccccc1)c1ccccc1 (configuration not stated)	23.1µM*	-9.1	x	x	x	18.4µM*
Cc1ccc(N2CCn3c2nc2c3c(=O)n(CCCc3ccccc3)c(=O)n2C)cc1	-24.6%	x	x	x	x	2.4%
Cc1ccc(Nc2c(-c3ccc(N(C)C)cc3)nc3ncccn23)cc1	u	-7.8	u	-0.7%	27.6%	u
O=c1cc(-c2ccc(F)cc2)nc(SCc2nc(-c3cccc(Cl)c3)no2)[nH]1	u	x	x	x	x	-7.6%
